Results on five compounds are retold here after PubChem BioAssay.

For assay [1], the system named is Wnt5a (protein binding on small-molecule microarray). Nature of the assay: small molecules binding Wnt5a protein – biophysical, small-molecule microarray, 635/667 nm fluorescence, primary screen (AID 1142).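 Note: fluorescence read at 667 nm with signal to noise per printed feature.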 The settings on record: 635 nm fluorescence, higher = more signal.
A short description of assay [2]: ATP-based viability of Huh7 replicon cells – cell-based, CellTiter-Glo luminescence, basal, 48 h, cytotoxicity control for HCV replication inhibitor project, primary screen (AID 1143).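 Note: Huh7 hepatoma cells carrying a hepatitis C replication reporter with no stimulus; test concentration not given here.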 To be noted: higher = more signal, called active from +8 up or from −8 down.
Assay [3] in a line: Pseudomonas biofilm growth suppression – PAO1 strain, BacTiter-Glo luminescence, LB-PBS, primary screen (AID 1144). The settings on record: P. aeruginosa PAO1 biofilm, 12 h, higher = more signal.
A short description of assay [4]: basal CRE-LacZ reporter activity in PC12 – cell-based, unstimulated, primary screen (AID 1145). To be noted: no forskolin, luminescence, 4.5 h, higher = more signal, called active from +8 up or from −8 down.
Assay [5] is described as follows: forskolin-driven CRE-LacZ activity in PC12 – cell-based, CRE-LacZ reporter, forskolin-stimulated, primary screen (AID 1146).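 Note: PC12 cells with 6xCRE LacZ reporter stimulated by forskolin 10 µM; beta-galactosidase reporter signal reflecting CREB driven transcription.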 The settings on record: luminescence, 4.5 h, higher = more signal, called active from +8 up or from −8 down.
Assay [6] has as its target Streptavidin (Streptomyces avidinii) (UniProt P22629). Nature of the assay: compounds binding control protein streptavidin – biophysical, small-molecule microarray, 635/667 nm fluorescence, artefact control for SMM compound annotation, primary screen (AID 1147).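 Note: signal reflects streptavidin binding to arrayed compounds as a control protein.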 The settings on record: higher = more signal.
A short description of assay [7]: probe aInhba binding on compound microarray – biochemical, small-molecule microarray, 635/667 nm fluorescence, primary screen (AID 1148).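 Note: score merges 667nm spot fluorescence with signal-to-noise for antibody binding to printed compounds.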 To be noted: higher = more signal.
Assay [8] addresses Torsin-1A (Homo sapiens) (UniProt O14656). Put plainly: TOR1A wild-type binding on microarray – cell lysate, small-molecule microarray, lysate, 635/667 nm, primary screen (AID 1149). To be noted: COS7 hTOR1A-WT lysate, 635 nm fluorescence, higher = more signal.
Assay [9] shares this target. Put plainly: torsin A mutant lysate binding on microarrays – cell lysate, small-molecule microarray, COS7 lysate, 635/667 nm fluorescence, primary screen (AID 1150).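 Note: score pools 667 nm emission and signal to noise measuring lysate protein binding.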 The settings on record: COS7 hTOR1A mutant lysate, 635 nm fluorescence, higher = more signal.
For assay [10], the system named is Sonic hedgehog protein (Shh). Nature of the assay: Sonic hedgehog microarray binding compounds – biochemical, small-molecule microarray, 635/667 nm fluorescence, primary screen (AID 1151).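 Note: Shh protein binding to compounds spotted on small-molecule microarray slides; score combines spot fluorescence intensity with signal-to-noise across triplicate slides.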 To be noted: 635 nm fluorescence, higher = more signal.
A short description of assay [11]: optical density shifts of acrAB sulA E. coli – strain DRC41, OD650, 48 h, E. coli filamentation inducer project, primary screen (AID 1152).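 Note: E. coli MC1000 strain DRC41 lacking acrAB efflux pump and sulA.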 The settings on record: higher = more signal, called active from +8 up or from −8 down.
Assay [12] can be described thus: probe aLefty1 binding on compound microarray – biochemical, small-molecule microarray, 635/667 nm fluorescence, primary screen (AID 1153).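 Note: score merges spot fluorescence with signal-to-noise ratio from the scanned slide images.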 The settings on record: higher = more signal.
The nature of assay [13]: plasmodial surface anion channel blockers, osmotic lysis – cell-based, P. falciparum Indochina, OD700, 1 h, primary screen (AID 1154). To be noted: P. falciparum Indochina infected RBC osmotic lysis, higher = more signal, called active from +8 up or from −8 down.
Assay [14] in a line: plasmodial surface anion channel blockers, osmotic lysis – cell-based, P. falciparum Indochina, OD700, 2 h, primary screen (AID 1155).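 Note: lysis reports solute entry through the parasite surface anion channel PSAC.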 The settings on record: P. falciparum Indochina infected erythrocytes, higher = more signal, called active from +8 up or from −8 down.
Assay [15] can be described thus: changes in parasitized red cell lysis, either direction – P. falciparum Indochina, OD700, 3 h, PSAC antagonist project, primary screen (AID 1156). The settings on record: P. falciparum-infected erythrocytes, osmotic lysis, higher = more signal, called active from +8 up or from −8 down.
Assay [16] is described as follows: plasmodial surface anion channel blockers, osmotic lysis – cell-based, P. falciparum Indochina, OD700, 18 h, primary screen (AID 1157). To be noted: P. falciparum Indochina infected erythrocytes, osmotic lysis OD700, 18 h; higher = more signal, called active from +8 up or from −8 down.
Assay [17] in a line: S6 kinase pathway phospho-S6 level changes – cell-based, A549, cytoblot, luminescence, serum-stimulated, primary screen (AID 1158).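 Note: serum-stimulated A549 lung adenocarcinoma cells; signal is phosphorylated S6 detected by cytoblot immunostaining with HRP secondary.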 To be noted: 5 h, higher = more signal.
The target of assay [18] is NADPH oxidase 2 (Homo sapiens) (UniProt P04839). Nature of the assay: compounds shifting NOX2 Amplex Red fluorescence – cell-based, HEK293-NOX2, PMA-stimulated, NOX inhibitor project, primary screen (AID 1159). Note: test concentration not given here. To be noted: 45 min, higher = more signal, called active from +8 up or from −8 down.
For assay [19], the target named is NADPH oxidase 4 (Homo sapiens) (UniProt Q9NPH5). Put plainly: compounds shifting NOX4 Amplex Red fluorescence – cell-based, HEK293-NOX4, tetracycline-induced, NOX inhibitor project, primary screen (AID 1160). To be noted: HEK293-NOX4, Amplex Red H2O2 fluorescence, 45 min; higher = more signal, called active from +8 up or from −8 down.
For assay [20], the target named is NADPH oxidase 5 (Homo sapiens) (UniProt Q96PH1). Put plainly: compounds shifting NOX5 Amplex Red fluorescence – cell-based, HEK293-NOX5, NOX inhibitor project, primary screen (AID 1161). To be noted: HEK293-NOX5, ionomycin, 45 min, higher = more signal.

Active and inactive are the calls of the source. Unless noted, the rule behind the calls is not given here.

Chain of Streptavidin (Streptomyces avidinii) (P22629 whole entry, looked up): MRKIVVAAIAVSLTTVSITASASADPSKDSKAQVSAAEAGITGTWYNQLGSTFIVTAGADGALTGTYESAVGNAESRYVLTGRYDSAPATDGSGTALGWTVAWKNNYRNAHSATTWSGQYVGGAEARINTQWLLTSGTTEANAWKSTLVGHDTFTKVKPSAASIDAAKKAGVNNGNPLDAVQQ
Chain of NADPH oxidase 4 (Homo sapiens) (Q9NPH5 whole entry, looked up): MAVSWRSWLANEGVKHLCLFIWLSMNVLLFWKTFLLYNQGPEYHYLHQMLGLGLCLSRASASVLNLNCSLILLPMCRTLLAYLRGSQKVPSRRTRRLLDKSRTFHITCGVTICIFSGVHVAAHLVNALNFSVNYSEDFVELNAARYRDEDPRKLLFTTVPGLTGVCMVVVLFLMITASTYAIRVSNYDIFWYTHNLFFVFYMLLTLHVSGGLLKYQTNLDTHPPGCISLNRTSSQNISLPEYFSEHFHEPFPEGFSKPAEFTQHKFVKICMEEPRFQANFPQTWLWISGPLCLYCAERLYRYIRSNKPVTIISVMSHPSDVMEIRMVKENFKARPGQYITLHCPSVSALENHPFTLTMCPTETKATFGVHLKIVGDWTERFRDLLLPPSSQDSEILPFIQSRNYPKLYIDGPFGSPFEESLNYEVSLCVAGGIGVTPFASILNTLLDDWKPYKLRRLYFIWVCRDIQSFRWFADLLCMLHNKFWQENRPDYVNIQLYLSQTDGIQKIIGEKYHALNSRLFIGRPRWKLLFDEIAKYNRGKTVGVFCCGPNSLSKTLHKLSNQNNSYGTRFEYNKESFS
Chain of NADPH oxidase 5 (Homo sapiens) (Q96PH1 whole entry, looked up): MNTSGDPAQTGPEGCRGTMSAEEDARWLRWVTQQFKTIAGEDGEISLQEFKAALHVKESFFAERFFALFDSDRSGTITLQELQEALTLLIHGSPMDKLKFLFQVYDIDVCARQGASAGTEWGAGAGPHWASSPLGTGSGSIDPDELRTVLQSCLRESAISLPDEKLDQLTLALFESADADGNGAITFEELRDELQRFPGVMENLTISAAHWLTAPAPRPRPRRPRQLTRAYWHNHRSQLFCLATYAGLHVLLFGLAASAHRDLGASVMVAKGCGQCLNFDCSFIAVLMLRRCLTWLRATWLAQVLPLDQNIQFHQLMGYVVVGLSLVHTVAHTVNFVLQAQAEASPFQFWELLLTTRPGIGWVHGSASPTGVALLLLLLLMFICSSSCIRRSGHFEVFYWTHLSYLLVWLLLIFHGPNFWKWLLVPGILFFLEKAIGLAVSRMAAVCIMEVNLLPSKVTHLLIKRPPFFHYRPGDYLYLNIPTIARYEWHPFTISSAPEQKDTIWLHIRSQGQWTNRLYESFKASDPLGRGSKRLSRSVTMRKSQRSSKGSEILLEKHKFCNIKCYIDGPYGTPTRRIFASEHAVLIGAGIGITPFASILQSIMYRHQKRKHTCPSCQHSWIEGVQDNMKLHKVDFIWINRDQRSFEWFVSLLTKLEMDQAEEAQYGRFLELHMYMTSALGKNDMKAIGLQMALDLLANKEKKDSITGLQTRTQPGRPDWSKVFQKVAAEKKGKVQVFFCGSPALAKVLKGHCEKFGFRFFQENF
Chain of Torsin-1A (Homo sapiens) (O14656 whole entry, looked up): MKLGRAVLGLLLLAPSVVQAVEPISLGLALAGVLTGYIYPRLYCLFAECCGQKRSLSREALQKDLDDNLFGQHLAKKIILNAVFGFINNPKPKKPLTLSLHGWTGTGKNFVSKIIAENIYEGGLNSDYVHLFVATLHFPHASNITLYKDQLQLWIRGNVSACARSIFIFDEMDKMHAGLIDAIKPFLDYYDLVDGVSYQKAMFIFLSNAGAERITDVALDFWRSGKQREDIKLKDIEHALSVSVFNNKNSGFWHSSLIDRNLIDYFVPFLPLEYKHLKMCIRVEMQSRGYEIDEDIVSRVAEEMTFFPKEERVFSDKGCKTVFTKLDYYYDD
Chain of NADPH oxidase 2 (Homo sapiens) (P04839 whole entry, looked up): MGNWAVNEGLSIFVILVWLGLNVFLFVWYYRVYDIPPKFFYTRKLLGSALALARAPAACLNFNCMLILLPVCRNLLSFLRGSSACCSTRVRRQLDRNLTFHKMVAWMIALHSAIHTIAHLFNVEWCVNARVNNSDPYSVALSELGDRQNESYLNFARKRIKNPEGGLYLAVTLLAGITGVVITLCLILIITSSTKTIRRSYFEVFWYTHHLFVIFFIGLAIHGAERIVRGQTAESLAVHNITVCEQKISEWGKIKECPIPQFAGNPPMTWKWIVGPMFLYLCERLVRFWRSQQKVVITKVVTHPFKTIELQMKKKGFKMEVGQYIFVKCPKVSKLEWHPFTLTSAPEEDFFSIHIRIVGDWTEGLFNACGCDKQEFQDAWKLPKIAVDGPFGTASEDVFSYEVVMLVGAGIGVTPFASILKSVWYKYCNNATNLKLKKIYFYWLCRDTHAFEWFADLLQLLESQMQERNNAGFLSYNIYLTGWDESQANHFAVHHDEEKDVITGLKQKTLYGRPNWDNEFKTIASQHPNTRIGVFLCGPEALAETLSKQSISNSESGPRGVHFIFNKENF

Take `O=C1[C@H]2[C@H]3[C@H](O)[C@H](O)CC(=NOC[C@@H](O)COCc4ccco4)[C@@H]3CC[C@H]2C(=O)N1c1cccc(Oc2ccccc2)c1`: the composite z-score in assay [1] is -0.403; in assay [6], 0.707; in [7], -0.0986; in assay [8] it was 0.419; in assay [9] it was 0.94; in assay [10], 0.537. The same compound gave a composite z-score in assay [12] of -0.247. Besides, the z-score is -0.578 (inactive) in [2]; 0.626 (inactive) in assay [3]; -1.02 (inactive) in assay [4]; -0.009 (inactive) in assay [5]; -1.26 (inactive) in assay [11]; 2.27 (inactive) in assay [13]. In addition, the z-score is 0.802 (inactive) in assay [14]; 1.39 (inactive) in [15]; 0.157 (inactive) in [16]; -0.664 in [17]; 2.2 (inactive) in assay [18]; 1.32 (inactive) in [19]. In assay [20], the z-score worked out at 0.425.

As to `O=C1C2=CC[C@H]3C(=O)N(c4ccc(F)cc4F)C(=O)[C@H]3[C@H]2[C@H](O)[C@@H]2O[C@H]12`, the composite z-score in [1] is 0.28; in assay [6] it was 0.447; in [7] it was -0.0221; in assay [8], 0.528; in assay [9], 0.308; in [10] it was 0.389. The same compound came in with a composite z-score in assay [12] of 0.558. Moreover, the z-score in assay [2] is 0.612 (inactive); in [3], -0.845 (inactive); in [4], -0.202 (inactive); in [5], 0.305 (inactive); in assay [11], -0.138 (inactive); in assay [13] it was -0.487 (inactive). Further, the z-score was -0.122 (inactive) in assay [14]; -0.708 (inactive) in [15]; -0.0627 (inactive) in [16]; 0.311 in assay [17]; 0.0832 (inactive) in [18]; 0.0553 (inactive) in [19]. For the same compound, the z-score in [20] was -0.191.

Consider `CC(=O)OC[C@H]1O[C@H](C#CCC2CCCCC2)C=C[C@@H]1OC(C)=O`, for which the composite z-score in assay [1] was 0.293; in assay [6], 0.176; in assay [7], -0.0589; in [8], 0.419; in assay [9], 0.96; in assay [10] it was 1.17. Moreover, in assay [12], the composite z-score is -0.19. Further, the z-score in assay [2] was -2.43 (inactive); in [3], 0.135 (inactive); in [4] it was 0.105 (inactive); in assay [5] it was 0.483 (inactive); in assay [11] it was 0.457 (inactive); in assay [13], 2.09 (inactive). Also, the z-score in assay [14] was 0.138 (inactive); in assay [15], 0.0473 (inactive); in [16] it was 0.125 (inactive); in assay [17], -0.274; in assay [18] it was 0.217 (inactive); in assay [19], 0.556 (inactive). Besides, the z-score in assay [20] is 1.74.

In the case of `CCOC(=O)CCN1C(=O)[C@H]2[C@H]3[C@H](O)[C@H](O)CC(=O)[C@@H]3CC[C@H]2C1=O`, the composite z-score in assay [1] was 0.352; in assay [6], 0.182; in assay [7], -0.179; in assay [8] it was 0.205; in assay [9], 0.5; in assay [10], 0.757. This compound also showed a composite z-score in assay [12] of -0.407. The z-score in assay [2] was -0.19 (inactive); in assay [3], -0.401 (inactive); in assay [4], 0.527 (inactive); in [5], -0.671 (inactive); in [11], -0.851 (inactive); in [13] it was 0.781 (inactive). Moreover, the z-score in assay [14] was 0.411 (inactive); in [15], -0.737 (inactive); in [16], 0.305 (inactive); in [17], -0.373; in [18] it was 0.583 (inactive); in [19], 0.41 (inactive). Moreover, the z-score in [20] is -0.0545.

Regarding `COC(=O)CC=C[C@@H](C)[C@@H](C=NOC[C@@H](O)COCc1ccco1)OC`, the composite z-score in assay [1] is -0.302; in [6] it was 0.457; in [7] it was -0.214; in assay [8] it was 3.02; in [9], 2.69; in assay [10], 1.99. The composite z-score in assay [12] is -0.202. Besides, the z-score in [2] was 0.545 (inactive); in assay [3] it was 1.47 (inactive); in assay [4], -1.05 (inactive); in assay [5], -0.252 (inactive); in assay [11], 0.245 (inactive); in [13], 0.202 (inactive). Further, the z-score in [14] was 0.322 (inactive); in [15], -0.0838 (inactive); in assay [16] it was 0.145 (inactive); in [17], 0.564; in [18], -0.499 (inactive); in assay [19], 0.024 (inactive). Also, the z-score in [20] was 0.403.
